In all, about 68,000 sequences were measured (“fluorescence intensity (a.u.)”: median about 9,100, highest 2% from about 16,000 on). This excerpt belongs to a sample that is enriched for the highest values.
The sequences below were run against OsWRKY34 (Oryza sativa, UniProt Q0JBA9 1-250) (assay: protein-binding microarray (RPBM); PBS, 2% BSA, 51.3 ng/ul salmon testes DNA, 50 uM zinc acetate, 200 nM TF, 25 C, 1 h; high values mean tight binding). Conditions: protein: recombinant; tags: N-terminal polyhistidine and DsRed monomer fusion (pET32a); label: CyDye5-dUTP incorporated in the synthesized complementary strand; 3' TTTTT single-stranded linker to array surface; dsDNA, one strand shown.
Chain of OsWRKY34 (Q0JBA9 entry or part of it): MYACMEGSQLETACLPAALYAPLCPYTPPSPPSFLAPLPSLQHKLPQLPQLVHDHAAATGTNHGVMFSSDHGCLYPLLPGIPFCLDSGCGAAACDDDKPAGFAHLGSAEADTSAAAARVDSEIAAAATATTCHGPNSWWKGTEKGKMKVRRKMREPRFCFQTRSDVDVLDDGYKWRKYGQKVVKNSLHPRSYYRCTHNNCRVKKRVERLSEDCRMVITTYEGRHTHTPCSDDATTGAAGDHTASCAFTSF
Outline: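 Polyhistidine-tagged DsRed fusions of transcription factors, joined at the N-terminus, were expressed in E. coli BL21-CodonPlus and isolated on Ni–NTA. They were incubated at 200 nM for 1 h at 25 °C on a custom Agilent array, double-stranded and BSA-blocked, in PBS with 2% BSA, salmon testes DNA and 50 µM zinc acetate. The binding signal is per-feature fluorescence intensity (arbitrary units) read on an Axon 4000B scanner after washing.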

Row | Sequence | binding signal
1 | ATGTACTCCCTCCGTTTCAAAATGTTTGACACCGTTGACTCGGAGTCACCTAGTGCAG | 12300 fluorescence intensity (a.u.)
2 | GGTGAGTTCTTGATTTGGGCGTGGAGCTTTTTTTCTTGGTCGGAGTCACCTAGTGCAG | 8170 fluorescence intensity (a.u.)
3 | TGCCGCTGCCGCCGTGTGCCCGAGCGAGCCCACGCCCACACGGAGTCACCTAGTGCAG | 8340 fluorescence intensity (a.u.)
4 | GACCTATTTTCGCGATTTTCCCCGGTTGACCACTACTTTTCGGAGTCACCTAGTGCAG | 13100 fluorescence intensity (a.u.)
5 | GATTGATTATCCTTTTCTTAAACTATTTTCCTGTTTTTCACGGAGTCACCTAGTGCAG | 13200 fluorescence intensity (a.u.)
6 | GGACTCCTGATTTCTACTCTATTCCTATTCCACTAGCTTACGGAGTCACCTAGTGCAG | 14400 fluorescence intensity (a.u.)
7 | TGGTGGGCGGTGGAGTTATTTTCTTAATAGAGCATTGAGACGGAGTCACCTAGTGCAG | 23900 fluorescence intensity (a.u.)
8 | CGGGTTCAATATATTGTTTTTTTTAAGACTGGTTCAATATCGGAGTCACCTAGTGCAG | 8880 fluorescence intensity (a.u.)
9 | GCCTCGACATGCGCGTCCGATTTATCCCCTTTTTTTTTTTCGGAGTCACCTAGTGCAG | 8470 fluorescence intensity (a.u.)
10 | CCTAGCCCTAATTGATCCTTGCCTCGATGTTTTCCCTCCGCGGAGTCACCTAGTGCAG | 10100 fluorescence intensity (a.u.)
11 | GTGCATGTGTAGGGAGGGCACAATGGAGGGGTGTTTTTTTCGGAGTCACCTAGTGCAG | 15000 fluorescence intensity (a.u.)
12 | GCATGAGTAGGGGATGGCATTAAAACAGGTTGGTCAGGTGCGGAGTCACCTAGTGCAG | 8920 fluorescence intensity (a.u.)
13 | AATATTTTTTTTCTCAATCATTTCTTATCATTATTATTATCGGAGTCACCTAGTGCAG | 8280 fluorescence intensity (a.u.)
14 | GATAACATGTTGTAGTCTTCCAGGGGTGGGTGTTAGCTGTCGGAGTCACCTAGTGCAG | 16700 fluorescence intensity (a.u.)
15 | ATTGCAGCCTTCGCCTCCTTTCCTTCAGGTACACATATTGCGGAGTCACCTAGTGCAG | 9850 fluorescence intensity (a.u.)
16 | ATGCCGTTGACTTTTTAAAATATATTTGACCATTTCCTATCGGAGTCACCTAGTGCAG | 21700 fluorescence intensity (a.u.)
17 | ACTAAGTGCGTGATTGTTTCAGATTTGTTTGGGTTGCGGTCGGAGTCACCTAGTGCAG | 9410 fluorescence intensity (a.u.)
18 | CACCACCTTTGTTTGCTGCTCTCCATTTTTTTTCTTCGTTCGGAGTCACCTAGTGCAG | 10200 fluorescence intensity (a.u.)
19 | TTGTTTATTTAAGGTGTGATTGTATTTGGATCATGTTTTGCGGAGTCACCTAGTGCAG | 8980 fluorescence intensity (a.u.)
20 | TGTGTTGGATCGGTTGGACGCGCTCACTCGGTTTGGTTTGCGGAGTCACCTAGTGCAG | 9730 fluorescence intensity (a.u.)
21 | GGGGTGGCGGTGGCGGTGGTGGTGGTGGTGGTGGTGGAGTCGGAGTCACCTAGTGCAG | 41600 fluorescence intensity (a.u.)
22 | CTGCTTCTTTTGTTTGGTTGGTTTCAGGGCTTCGTGGCCACGGAGTCACCTAGTGCAG | 17800 fluorescence intensity (a.u.)

Row | Sequence | binding signal
23 | TTGTGTGTGCGTTTGTGATTGCGTCGGTCGGTTTCAGTTCCGGAGTCACCTAGTGCAG | 17500 fluorescence intensity (a.u.)
24 | CACCGTTGACTTTTTAGCACATATTTGACCGTTTGTCTTTCGGAGTCACCTAGTGCAG | 39100 fluorescence intensity (a.u.)
25 | GTCATTTATTTTTACCAACGTTTGACTATTCGTCTTATTTCGGAGTCACCTAGTGCAG | 9430 fluorescence intensity (a.u.)
26 | CCCACCTCGCTGTCGTTTCTTCCTCTGGCTGGTCGCGTTGCGGAGTCACCTAGTGCAG | 12700 fluorescence intensity (a.u.)
27 | GGTTTTTTCGGTTTTCGGTTGTCAGTTCGGTTTCTGTTTTCGGAGTCACCTAGTGCAG | 15400 fluorescence intensity (a.u.)
28 | ATTGGATGTTAAGTTGTGTTTTTGCTGTTTCATGGTTTTACGGAGTCACCTAGTGCAG | 11400 fluorescence intensity (a.u.)
29 | AATAAAGTTGGGTGGTTGGGGCGCGCGATAGGAGTAAATCCGGAGTCACCTAGTGCAG | 17400 fluorescence intensity (a.u.)
30 | ATTTCCCGTCCTTGTCCTAAATGAGTACTAATTTTGATTTCGGAGTCACCTAGTGCAG | 10400 fluorescence intensity (a.u.)
31 | GGGAGGGGCGGCCCAGCGGCAGCGGAGGGGAGGGAGGATGCGGAGTCACCTAGTGCAG | 8640 fluorescence intensity (a.u.)
32 | ACTCGCGATATGCTTGTAACTTGGTTTGGTATTCCATTCTCGGAGTCACCTAGTGCAG | 9670 fluorescence intensity (a.u.)
33 | CAACGAGGAGCGATGCATATCTAGCAGTTTTGTTTTTCATCGGAGTCACCTAGTGCAG | 8420 fluorescence intensity (a.u.)
34 | ACACATAAACTTCTAACTTTTCCGTCACATCGTTCCAATTCGGAGTCACCTAGTGCAG | 8380 fluorescence intensity (a.u.)
35 | TTATGGGTATGTCACCAGGGGTTTAATCTTTCATTTTCAACGGAGTCACCTAGTGCAG | 12300 fluorescence intensity (a.u.)
36 | CTCAACTCGGGATGACATTTGGGGTGTTTTTTTTTTGCAACGGAGTCACCTAGTGCAG | 9820 fluorescence intensity (a.u.)
37 | AACGTACTAATGCATGACACCGTTGACTTTTTTTCAACGTCGGAGTCACCTAGTGCAG | 40400 fluorescence intensity (a.u.)
38 | AGGCGGAGGAGGGGAGGCGGAAGGGGTTCGCGTCGGCGGCCGGAGTCACCTAGTGCAG | 12200 fluorescence intensity (a.u.)
39 | TTTCCTCCGTCCCTGAGCTGTACTCGCGCCAATCAATCATCGGAGTCACCTAGTGCAG | 9570 fluorescence intensity (a.u.)
40 | TTTAGCACGTATTTGACCGTTCGTCTTATTCAAAAACTTTCGGAGTCACCTAGTGCAG | 8790 fluorescence intensity (a.u.)
41 | GGAGGGGCGGTGGCCGCCGGCGGCCCGCGCGGCGGGAGCGCGGAGTCACCTAGTGCAG | 9240 fluorescence intensity (a.u.)
42 | TCCTCTTCTTCTTCTTCTTCTTCTCGTGGGTGCAAGAAGCCGGAGTCACCTAGTGCAG | 8380 fluorescence intensity (a.u.)
43 | AATGTTCAAAATTGTGCAATCAAGGTCTTACGGCAGTATACGGAGTCACCTAGTGCAG | 8120 fluorescence intensity (a.u.)
44 | TTGGCGGTGGAGGCGGTGGTGGCTTTGGAGGAGACGGTGGCGGAGTCACCTAGTGCAG | 8650 fluorescence intensity (a.u.)
